Assay results published in ChEMBL document CHEMBL2218924, “A broad activity screen in support of a chemogenomic map for kinase signalling research and drug discovery” (Biochem J, 2013).

The molecules below were run against T1, Tyrosine-protein kinase Mer (Homo sapiens) (UniProt Q12866). Settings: at 1 µM.
T1 sequence (whole entry): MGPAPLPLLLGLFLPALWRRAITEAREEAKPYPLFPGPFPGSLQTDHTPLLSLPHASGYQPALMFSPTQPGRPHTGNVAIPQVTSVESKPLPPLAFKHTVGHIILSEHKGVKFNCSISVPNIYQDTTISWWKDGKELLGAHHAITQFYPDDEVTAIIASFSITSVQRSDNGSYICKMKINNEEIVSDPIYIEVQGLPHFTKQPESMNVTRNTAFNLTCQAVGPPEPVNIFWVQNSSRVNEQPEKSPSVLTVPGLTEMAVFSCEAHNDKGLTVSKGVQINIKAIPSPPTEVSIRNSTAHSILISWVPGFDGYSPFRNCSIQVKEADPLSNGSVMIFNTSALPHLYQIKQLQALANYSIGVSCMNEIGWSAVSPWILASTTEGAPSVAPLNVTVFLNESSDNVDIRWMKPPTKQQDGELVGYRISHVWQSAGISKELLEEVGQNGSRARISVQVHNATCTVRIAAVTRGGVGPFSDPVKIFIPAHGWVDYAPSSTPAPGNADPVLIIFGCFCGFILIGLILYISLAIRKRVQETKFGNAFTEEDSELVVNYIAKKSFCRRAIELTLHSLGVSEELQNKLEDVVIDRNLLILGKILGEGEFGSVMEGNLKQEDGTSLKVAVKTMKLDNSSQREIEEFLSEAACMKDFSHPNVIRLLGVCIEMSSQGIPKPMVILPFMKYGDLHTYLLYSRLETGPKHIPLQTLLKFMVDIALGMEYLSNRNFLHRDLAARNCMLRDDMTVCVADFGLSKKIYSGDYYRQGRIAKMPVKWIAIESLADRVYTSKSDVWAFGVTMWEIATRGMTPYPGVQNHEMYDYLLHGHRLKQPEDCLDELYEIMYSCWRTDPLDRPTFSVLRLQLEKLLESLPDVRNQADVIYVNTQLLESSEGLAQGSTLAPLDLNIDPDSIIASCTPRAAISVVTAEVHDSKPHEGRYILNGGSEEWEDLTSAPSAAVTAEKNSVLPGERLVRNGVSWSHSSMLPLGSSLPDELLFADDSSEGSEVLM
For `c1cc(-c2cnn3cc(-c4ccc(OCCN5CCCCC5)cc4)cnc23)ccn1`, the residual activity was 33%.
`O=[N+]([O-])/C=C/c1ccc2c(c1)OCO2` was tested, and the residual activity was 106%.
`COc1cc(OC)c(/C=C2\C(=O)Nc3ccccc32)c(OC)c1` showed a residual activity of 95%.
In the case of `CC(C)(C)c1cc(C=C(C#N)C#N)cc(Br)c1O`, the residual activity is reported as 116%.
`O=C1Nc2ccc3ncsc3c2/C1=C/c1c[nH]cn1` was tested, and the residual activity was 6%.
In the case of `O=c1[nH]c2ccccc2n1C1CCN(Cc2ccc(-c3nc4cc5[nH]cnc5cc4nc3-c3ccccc3)cc2)CC1`, the residual activity is reported as 112%.
`CCn1cnc2c(Nc3cccc(Cl)c3)nc(N[C@@H]3CCCC[C@@H]3N)nc21` showed a residual activity of 8%.
With `O=C1c2ccccc2-c2nc3nnnn3nc21` the residual activity was 124%.
Work on `CC(C)[C@H](CO)Nc1nc(Nc2cccc(Cl)c2)c2ncn(C(C)C)c2n1` yielded a residual activity of 26%.
Molecule `COC(=O)[C@@]1(O)C[C@H]2O[C@]1(C)n1c3ccccc3c3c4c(c5c6ccccc6n2c5c31)C(=O)NC4` has a residual activity of 2%.
Work on `COc1cc2ncnc(Nc3ccc(OCc4ccccc4)cc3)c2cc1OC` yielded a residual activity of 64%.
For `O=C1NC(=O)c2c1c1c3ccccc3n3c1c1c2c2ccccc2n1C1CCC3O1`, the residual activity was 34%.
Work on `C[S+]([O-])c1ccc(-c2nc(-c3ccc(F)cc3)c(-c3ccncc3)[nH]2)cc1` (centres undefined) yielded a residual activity of 117%.

What follows are molecules tested against T1, Tyrosine-protein kinase Mer (Homo sapiens). Settings: at 10 µM.
`c1cc(-c2cnn3cc(-c4ccc(OCCN5CCCCC5)cc4)cnc23)ccn1` was tested, and the residual activity was 3%.
With `O=[N+]([O-])/C=C/c1ccc2c(c1)OCO2` the residual activity was 108%.
In the case of `COc1cc(OC)c(/C=C2\C(=O)Nc3ccccc32)c(OC)c1`, the residual activity is reported as 93%.
Work on `O=C1Nc2ccc3ncsc3c2/C1=C/c1c[nH]cn1` yielded a residual activity of 2%.
In the case of `O=c1[nH]c2ccccc2n1C1CCN(Cc2ccc(-c3nc4cc5[nH]cnc5cc4nc3-c3ccccc3)cc2)CC1`, the residual activity is reported as 51%.
`CCn1cnc2c(Nc3cccc(Cl)c3)nc(N[C@@H]3CCCC[C@@H]3N)nc21` was tested, and the residual activity was -1%.
`O=C1c2ccccc2-c2nc3nnnn3nc21` gave a residual activity of 103%.
For `CC(C)[C@H](CO)Nc1nc(Nc2cccc(Cl)c2)c2ncn(C(C)C)c2n1`, the residual activity was 0%.
`COC(=O)[C@@]1(O)C[C@H]2O[C@]1(C)n1c3ccccc3c3c4c(c5c6ccccc6n2c5c31)C(=O)NC4` was tested, and the residual activity was 0%.
For `COc1cc2ncnc(Nc3ccc(OCc4ccccc4)cc3)c2cc1OC`, the residual activity was 49%.
`O=C1NC(=O)c2c1c1c3ccccc3n3c1c1c2c2ccccc2n1C1CCC3O1` was tested, and the residual activity was 11%.
`C[S+]([O-])c1ccc(-c2nc(-c3ccc(F)cc3)c(-c3ccncc3)[nH]2)cc1` (centres undefined) showed a residual activity of 105%.

The molecules below were run against Hepatocyte growth factor receptor (Homo sapiens) (UniProt P08581). Settings: at 1 µM.
Hepatocyte growth factor receptor (Homo sapiens), sequence (P08581 whole entry): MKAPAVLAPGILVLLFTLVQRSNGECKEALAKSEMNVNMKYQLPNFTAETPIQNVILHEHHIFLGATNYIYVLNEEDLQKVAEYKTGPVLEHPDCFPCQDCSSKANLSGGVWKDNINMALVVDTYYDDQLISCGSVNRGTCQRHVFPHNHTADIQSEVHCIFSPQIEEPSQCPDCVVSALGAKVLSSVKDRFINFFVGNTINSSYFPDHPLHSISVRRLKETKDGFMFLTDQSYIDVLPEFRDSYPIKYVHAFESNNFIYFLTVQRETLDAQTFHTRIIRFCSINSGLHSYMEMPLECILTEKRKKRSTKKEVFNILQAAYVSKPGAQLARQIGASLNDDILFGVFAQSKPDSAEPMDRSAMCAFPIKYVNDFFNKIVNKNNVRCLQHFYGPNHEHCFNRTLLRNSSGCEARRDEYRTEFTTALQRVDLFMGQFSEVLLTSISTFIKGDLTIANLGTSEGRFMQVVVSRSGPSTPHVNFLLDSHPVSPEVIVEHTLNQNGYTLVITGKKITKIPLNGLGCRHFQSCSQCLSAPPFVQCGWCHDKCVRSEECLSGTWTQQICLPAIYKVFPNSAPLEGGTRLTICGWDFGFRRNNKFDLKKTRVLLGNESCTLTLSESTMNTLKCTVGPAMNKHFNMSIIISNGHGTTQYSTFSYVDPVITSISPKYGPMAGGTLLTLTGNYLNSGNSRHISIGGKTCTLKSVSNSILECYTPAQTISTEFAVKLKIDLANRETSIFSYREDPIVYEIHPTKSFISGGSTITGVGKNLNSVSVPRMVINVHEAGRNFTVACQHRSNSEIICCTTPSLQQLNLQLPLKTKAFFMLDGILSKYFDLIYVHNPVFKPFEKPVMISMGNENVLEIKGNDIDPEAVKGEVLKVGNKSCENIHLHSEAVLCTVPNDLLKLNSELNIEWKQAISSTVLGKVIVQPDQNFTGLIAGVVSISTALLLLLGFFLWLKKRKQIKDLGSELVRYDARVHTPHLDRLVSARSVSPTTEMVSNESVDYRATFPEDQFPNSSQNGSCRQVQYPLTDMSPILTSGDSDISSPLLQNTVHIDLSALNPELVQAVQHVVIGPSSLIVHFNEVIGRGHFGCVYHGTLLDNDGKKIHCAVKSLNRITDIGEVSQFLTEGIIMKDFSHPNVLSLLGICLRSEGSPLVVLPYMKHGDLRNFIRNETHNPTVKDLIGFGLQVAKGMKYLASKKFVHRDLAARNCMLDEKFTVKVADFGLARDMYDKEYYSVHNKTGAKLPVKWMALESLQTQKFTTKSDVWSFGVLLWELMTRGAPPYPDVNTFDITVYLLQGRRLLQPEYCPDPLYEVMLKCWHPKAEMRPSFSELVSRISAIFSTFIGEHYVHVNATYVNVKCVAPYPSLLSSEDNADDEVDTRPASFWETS
`O=[N+]([O-])/C=C/c1ccc2c(c1)OCO2` gave a residual activity of 111%.
`COc1ccc2c(c[n+](C)c3c4cc5c(cc4ccc23)OCO5)c1OC` gave a residual activity of 94%.
Molecule `COc1cc(OC)c(/C=C2\C(=O)Nc3ccccc32)c(OC)c1` has a residual activity of 103%.
For `O=C1Nc2ccc3ncsc3c2/C1=C/c1c[nH]cn1`, the residual activity was 18%.
`O=c1[nH]c2ccccc2n1C1CCN(Cc2ccc(-c3nc4cc5[nH]cnc5cc4nc3-c3ccccc3)cc2)CC1` was tested, and the residual activity was 93%.
Molecule `O=C1c2ccccc2-c2nc3nnnn3nc21` has a residual activity of 127%.
In the case of `CC(C)[C@H](CO)Nc1nc(Nc2cccc(Cl)c2)c2ncn(C(C)C)c2n1`, the residual activity is reported as 83%.
`COC(=O)[C@@]1(O)C[C@H]2O[C@]1(C)n1c3ccccc3c3c4c(c5c6ccccc6n2c5c31)C(=O)NC4` showed a residual activity of 6%.
For `COc1cc2ncnc(Nc3ccc(OCc4ccccc4)cc3)c2cc1OC`, the residual activity was 87%.
Molecule `C[S+]([O-])c1ccc(-c2nc(-c3ccc(F)cc3)c(-c3ccncc3)[nH]2)cc1` (centres undefined) has a residual activity of 123%.

These molecules were tested against Hepatocyte growth factor receptor (Homo sapiens) (UniProt P08581). Settings: at 10 µM.
With `O=[N+]([O-])/C=C/c1ccc2c(c1)OCO2` the residual activity was 96%.
`COc1ccc2c(c[n+](C)c3c4cc5c(cc4ccc23)OCO5)c1OC` gave a residual activity of 85%.
Molecule `COc1cc(OC)c(/C=C2\C(=O)Nc3ccccc32)c(OC)c1` has a residual activity of 94%.
Molecule `O=C1Nc2ccc3ncsc3c2/C1=C/c1c[nH]cn1` has a residual activity of 4%.
In the case of `O=c1[nH]c2ccccc2n1C1CCN(Cc2ccc(-c3nc4cc5[nH]cnc5cc4nc3-c3ccccc3)cc2)CC1`, the residual activity is reported as 88%.
For `COc1ccc2c(c1)/C(=C/c1cnc[nH]1)C(=O)N2`, the residual activity was 42%.
Molecule `CCn1cnc2c(Nc3cccc(Cl)c3)nc(N[C@@H]3CCCC[C@@H]3N)nc21` has a residual activity of 72%.
Molecule `O=C1c2ccccc2-c2nc3nnnn3nc21` has a residual activity of 133%.
`CC(C)[C@H](CO)Nc1nc(Nc2cccc(Cl)c2)c2ncn(C(C)C)c2n1` gave a residual activity of 73%.
With `COC(=O)[C@@]1(O)C[C@H]2O[C@]1(C)n1c3ccccc3c3c4c(c5c6ccccc6n2c5c31)C(=O)NC4` the residual activity was 13%.
`COc1cc2ncnc(Nc3ccc(OCc4ccccc4)cc3)c2cc1OC` showed a residual activity of 87%.
`C[S+]([O-])c1ccc(-c2nc(-c3ccc(F)cc3)c(-c3ccncc3)[nH]2)cc1` (centres undefined) was tested, and the residual activity was 68%.

These molecules were tested against MAP kinase-interacting serine/threonine-protein kinase 2 (Homo sapiens) (UniProt Q9HBH9). Settings: at 1 µM.
MAP kinase-interacting serine/threonine-protein kinase 2 (Homo sapiens), sequence (Q9HBH9 whole entry, looked up): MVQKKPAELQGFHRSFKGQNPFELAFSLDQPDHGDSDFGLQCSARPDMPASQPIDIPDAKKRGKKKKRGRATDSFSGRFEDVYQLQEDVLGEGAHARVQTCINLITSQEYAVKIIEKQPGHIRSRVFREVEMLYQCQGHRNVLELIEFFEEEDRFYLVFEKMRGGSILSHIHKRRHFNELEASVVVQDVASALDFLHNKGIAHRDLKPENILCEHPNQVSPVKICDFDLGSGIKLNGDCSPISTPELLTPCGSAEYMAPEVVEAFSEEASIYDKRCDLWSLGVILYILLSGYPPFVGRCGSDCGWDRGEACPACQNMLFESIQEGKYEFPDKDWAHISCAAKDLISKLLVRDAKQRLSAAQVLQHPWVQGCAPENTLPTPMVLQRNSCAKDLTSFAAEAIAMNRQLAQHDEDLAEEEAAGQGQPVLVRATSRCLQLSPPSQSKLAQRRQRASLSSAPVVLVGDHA
In the case of `c1cc(-c2cnn3cc(-c4ccc(OCCN5CCCCC5)cc4)cnc23)ccn1`, the residual activity is reported as 56%.
`O=[N+]([O-])/C=C/c1ccc2c(c1)OCO2` gave a residual activity of 116%.
`COc1cc(OC)c(/C=C2\C(=O)Nc3ccccc32)c(OC)c1` was tested, and the residual activity was 99%.
In the case of `O=C1Nc2ccc3ncsc3c2/C1=C/c1c[nH]cn1`, the residual activity is reported as 9%.
With `O=c1[nH]c2ccccc2n1C1CCN(Cc2ccc(-c3nc4cc5[nH]cnc5cc4nc3-c3ccccc3)cc2)CC1` the residual activity was 97%.
Work on `CCn1cnc2c(Nc3cccc(Cl)c3)nc(N[C@@H]3CCCC[C@@H]3N)nc21` yielded a residual activity of 97%.
`O=C1c2ccccc2-c2nc3nnnn3nc21` gave a residual activity of 100%.
`COC(=O)[C@@]1(O)C[C@H]2O[C@]1(C)n1c3ccccc3c3c4c(c5c6ccccc6n2c5c31)C(=O)NC4` showed a residual activity of 0%.
With `CCc1nc(-c2ccc(OC)cc2)[nH]c1-c1ccncc1` the residual activity was 105%.
`COc1cc2ncnc(Nc3ccc(OCc4ccccc4)cc3)c2cc1OC` was tested, and the residual activity was 90%.
`O=C1NC(=O)c2c1c1c3ccccc3n3c1c1c2c2ccccc2n1C1CCC3O1` was tested, and the residual activity was 97%.
Molecule `C[S+]([O-])c1ccc(-c2nc(-c3ccc(F)cc3)c(-c3ccncc3)[nH]2)cc1` (centres undefined) has a residual activity of 103%.
